# Unmarked numbers belong to inactive results.
# Tests used:
# Assay in all cases: log2 ratio of Biotin-Ahx-Ub-VS probe labelling (fragment/DMSO); higher = less target engagement (more negative = stronger competition), active = hit call of the paper (q ≤ 0.05, log2 ratio ≤ -1)
# Details in all cases: compound concentration: 200 uM; treatment time: 3 h
# [1] = target: T1, OTUD6B (UniProt Q8N6M0)
# T1 sequence (whole entry): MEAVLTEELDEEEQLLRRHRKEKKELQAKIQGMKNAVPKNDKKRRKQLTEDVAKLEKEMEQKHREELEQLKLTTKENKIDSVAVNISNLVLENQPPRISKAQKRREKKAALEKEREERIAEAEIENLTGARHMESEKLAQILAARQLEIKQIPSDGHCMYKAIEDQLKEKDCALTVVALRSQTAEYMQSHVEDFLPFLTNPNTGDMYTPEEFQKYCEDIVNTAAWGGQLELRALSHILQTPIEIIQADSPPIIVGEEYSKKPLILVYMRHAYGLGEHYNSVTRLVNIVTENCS
# In short: (§1)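 Lysate from HEK293T cells, 495 µg per sample in Tris/CHAPS/IGEPAL buffer with protease inhibitors, was treated for 3 h in triplicate with fragment at 200 µM or vehicle. Biotin-Ahx-Ub-VS was next added at 0.5 µM final for 1 h. The labelled DUBs were enriched with NeutrAvidin, digested with LysC and trypsin, and run by diaPASEF LC-MS/MS, with values given as average log2 fragment/vehicle ratios by unpaired t-test on global-median-normalised Spectronaut quantities of proteins with ≥2 unique peptides.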
# [2] = target: T2, OTUD7B (UniProt Q6GQQ9)
# T2 sequence (whole entry): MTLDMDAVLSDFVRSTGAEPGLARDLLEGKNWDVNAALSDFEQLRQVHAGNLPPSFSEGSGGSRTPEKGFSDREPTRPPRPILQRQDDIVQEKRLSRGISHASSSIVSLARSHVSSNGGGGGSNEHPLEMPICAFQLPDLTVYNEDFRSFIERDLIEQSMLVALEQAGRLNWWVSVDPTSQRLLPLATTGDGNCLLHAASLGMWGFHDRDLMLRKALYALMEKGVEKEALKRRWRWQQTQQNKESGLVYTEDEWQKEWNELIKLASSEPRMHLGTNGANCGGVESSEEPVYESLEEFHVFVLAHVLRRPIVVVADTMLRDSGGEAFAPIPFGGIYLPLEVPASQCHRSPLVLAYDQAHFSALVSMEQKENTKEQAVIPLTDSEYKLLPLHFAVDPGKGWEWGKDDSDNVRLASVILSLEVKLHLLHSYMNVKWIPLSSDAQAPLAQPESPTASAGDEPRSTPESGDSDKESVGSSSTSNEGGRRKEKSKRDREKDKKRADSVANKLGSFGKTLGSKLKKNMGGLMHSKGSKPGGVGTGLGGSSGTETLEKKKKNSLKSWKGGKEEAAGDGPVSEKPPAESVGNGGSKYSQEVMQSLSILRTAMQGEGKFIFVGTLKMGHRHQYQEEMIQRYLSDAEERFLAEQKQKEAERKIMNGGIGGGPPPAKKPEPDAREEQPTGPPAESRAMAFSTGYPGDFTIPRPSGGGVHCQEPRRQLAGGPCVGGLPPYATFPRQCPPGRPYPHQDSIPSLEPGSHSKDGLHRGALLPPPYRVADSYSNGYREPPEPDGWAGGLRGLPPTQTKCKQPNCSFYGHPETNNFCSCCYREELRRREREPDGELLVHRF
# In short: as §1
# [3] = target: PRPF8 (UniProt Q6P2Q9)
# In short: as §1
# [4] = target: T3, PSMD7 (UniProt P51665)
# T3 sequence (whole entry): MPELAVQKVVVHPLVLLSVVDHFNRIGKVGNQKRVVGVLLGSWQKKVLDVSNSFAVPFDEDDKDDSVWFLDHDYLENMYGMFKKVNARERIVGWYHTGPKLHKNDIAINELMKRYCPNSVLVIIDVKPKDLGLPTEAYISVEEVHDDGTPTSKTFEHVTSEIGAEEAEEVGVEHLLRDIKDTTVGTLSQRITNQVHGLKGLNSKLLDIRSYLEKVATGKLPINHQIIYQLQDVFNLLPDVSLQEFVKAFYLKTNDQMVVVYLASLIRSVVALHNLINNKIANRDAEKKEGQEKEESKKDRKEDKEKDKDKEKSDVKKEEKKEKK
# In short: as §1
# [5] = target: UCHL1 (UniProt P09936)
# In short: as §1
# [6] = target: T4, UCHL3 (UniProt P15374)
# T4 sequence (whole entry): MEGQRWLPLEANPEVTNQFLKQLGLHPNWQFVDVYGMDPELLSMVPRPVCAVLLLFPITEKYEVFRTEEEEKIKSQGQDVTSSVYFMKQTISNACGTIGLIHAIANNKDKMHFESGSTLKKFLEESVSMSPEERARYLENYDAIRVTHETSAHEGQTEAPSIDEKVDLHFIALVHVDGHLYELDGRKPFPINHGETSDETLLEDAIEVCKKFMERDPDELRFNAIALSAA
# In short: as §1
# [7] = target: T5, UCHL5 (UniProt Q9Y5K5)
# T5 sequence (whole entry): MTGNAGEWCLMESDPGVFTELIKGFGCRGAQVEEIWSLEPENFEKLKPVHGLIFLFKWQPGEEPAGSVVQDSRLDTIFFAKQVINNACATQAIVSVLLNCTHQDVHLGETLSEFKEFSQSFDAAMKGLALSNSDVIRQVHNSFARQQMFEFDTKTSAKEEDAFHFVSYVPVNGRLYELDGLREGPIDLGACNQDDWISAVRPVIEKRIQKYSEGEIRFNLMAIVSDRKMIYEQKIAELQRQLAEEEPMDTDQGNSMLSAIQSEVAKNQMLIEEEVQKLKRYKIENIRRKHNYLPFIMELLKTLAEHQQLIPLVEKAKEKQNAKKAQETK
# In short: as §1
# [8] = target: USP10 (UniProt Q14694)
# In short: as §1
# [9] = target: T6, USP15 (UniProt Q9Y4E8)
# T6 sequence (whole entry): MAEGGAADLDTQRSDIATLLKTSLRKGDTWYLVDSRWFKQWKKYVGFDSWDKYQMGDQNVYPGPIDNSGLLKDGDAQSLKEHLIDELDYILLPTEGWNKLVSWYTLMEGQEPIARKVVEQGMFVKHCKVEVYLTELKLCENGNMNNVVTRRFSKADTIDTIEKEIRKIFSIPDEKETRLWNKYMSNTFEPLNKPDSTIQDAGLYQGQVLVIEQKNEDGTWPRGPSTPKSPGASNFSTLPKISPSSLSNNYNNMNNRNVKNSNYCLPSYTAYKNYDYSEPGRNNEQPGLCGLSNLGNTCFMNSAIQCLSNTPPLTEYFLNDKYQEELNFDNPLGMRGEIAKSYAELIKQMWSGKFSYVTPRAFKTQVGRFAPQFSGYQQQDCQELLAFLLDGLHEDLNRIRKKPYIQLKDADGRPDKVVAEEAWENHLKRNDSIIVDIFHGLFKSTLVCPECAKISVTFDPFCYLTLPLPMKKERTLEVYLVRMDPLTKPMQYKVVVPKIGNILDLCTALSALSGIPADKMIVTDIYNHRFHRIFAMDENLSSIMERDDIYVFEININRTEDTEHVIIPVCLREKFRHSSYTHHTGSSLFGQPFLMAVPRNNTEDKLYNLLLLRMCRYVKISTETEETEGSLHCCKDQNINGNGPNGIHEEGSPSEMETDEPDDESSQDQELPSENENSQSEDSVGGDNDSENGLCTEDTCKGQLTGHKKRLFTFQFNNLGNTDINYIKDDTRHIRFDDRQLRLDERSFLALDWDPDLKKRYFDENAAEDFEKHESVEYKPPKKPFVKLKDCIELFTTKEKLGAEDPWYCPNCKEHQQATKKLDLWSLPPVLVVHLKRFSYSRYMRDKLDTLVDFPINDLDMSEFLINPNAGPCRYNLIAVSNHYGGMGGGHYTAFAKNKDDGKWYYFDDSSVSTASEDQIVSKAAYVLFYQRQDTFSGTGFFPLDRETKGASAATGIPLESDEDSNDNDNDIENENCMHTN
# In short: as §1
# [10] = target: USP16 (UniProt Q9Y5T5)
# In short: as §1
# Sequence of USP16 (Q9Y5T5 whole entry, looked up): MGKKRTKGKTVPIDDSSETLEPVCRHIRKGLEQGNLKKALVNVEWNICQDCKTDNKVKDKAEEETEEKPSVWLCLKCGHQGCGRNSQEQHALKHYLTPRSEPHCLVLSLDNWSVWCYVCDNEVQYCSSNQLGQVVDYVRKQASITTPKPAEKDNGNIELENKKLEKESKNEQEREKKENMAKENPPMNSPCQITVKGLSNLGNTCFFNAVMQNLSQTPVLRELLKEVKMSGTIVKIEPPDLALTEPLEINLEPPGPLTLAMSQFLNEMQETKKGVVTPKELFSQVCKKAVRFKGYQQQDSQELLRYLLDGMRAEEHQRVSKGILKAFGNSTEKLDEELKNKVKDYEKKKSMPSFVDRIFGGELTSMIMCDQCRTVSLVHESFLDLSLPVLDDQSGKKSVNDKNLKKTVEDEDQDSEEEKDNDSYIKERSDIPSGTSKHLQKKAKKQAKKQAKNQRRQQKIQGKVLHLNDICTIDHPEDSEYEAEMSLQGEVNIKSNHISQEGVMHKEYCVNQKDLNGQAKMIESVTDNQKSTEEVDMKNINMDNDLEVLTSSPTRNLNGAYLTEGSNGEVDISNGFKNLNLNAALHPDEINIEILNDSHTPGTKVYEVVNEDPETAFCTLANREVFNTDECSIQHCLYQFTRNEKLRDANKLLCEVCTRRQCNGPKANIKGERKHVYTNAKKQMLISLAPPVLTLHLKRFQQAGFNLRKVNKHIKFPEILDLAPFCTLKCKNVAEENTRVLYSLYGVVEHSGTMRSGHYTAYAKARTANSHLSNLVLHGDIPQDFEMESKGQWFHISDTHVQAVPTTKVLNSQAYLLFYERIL
# Sequence of UCHL1 (P09936 whole entry, looked up): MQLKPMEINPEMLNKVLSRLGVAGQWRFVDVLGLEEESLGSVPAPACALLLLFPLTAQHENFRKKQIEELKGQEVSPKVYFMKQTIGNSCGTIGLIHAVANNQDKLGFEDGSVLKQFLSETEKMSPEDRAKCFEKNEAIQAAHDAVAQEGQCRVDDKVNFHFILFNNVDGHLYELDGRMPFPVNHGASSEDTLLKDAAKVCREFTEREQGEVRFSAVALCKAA
# Sequence of USP10 (Q14694 whole entry): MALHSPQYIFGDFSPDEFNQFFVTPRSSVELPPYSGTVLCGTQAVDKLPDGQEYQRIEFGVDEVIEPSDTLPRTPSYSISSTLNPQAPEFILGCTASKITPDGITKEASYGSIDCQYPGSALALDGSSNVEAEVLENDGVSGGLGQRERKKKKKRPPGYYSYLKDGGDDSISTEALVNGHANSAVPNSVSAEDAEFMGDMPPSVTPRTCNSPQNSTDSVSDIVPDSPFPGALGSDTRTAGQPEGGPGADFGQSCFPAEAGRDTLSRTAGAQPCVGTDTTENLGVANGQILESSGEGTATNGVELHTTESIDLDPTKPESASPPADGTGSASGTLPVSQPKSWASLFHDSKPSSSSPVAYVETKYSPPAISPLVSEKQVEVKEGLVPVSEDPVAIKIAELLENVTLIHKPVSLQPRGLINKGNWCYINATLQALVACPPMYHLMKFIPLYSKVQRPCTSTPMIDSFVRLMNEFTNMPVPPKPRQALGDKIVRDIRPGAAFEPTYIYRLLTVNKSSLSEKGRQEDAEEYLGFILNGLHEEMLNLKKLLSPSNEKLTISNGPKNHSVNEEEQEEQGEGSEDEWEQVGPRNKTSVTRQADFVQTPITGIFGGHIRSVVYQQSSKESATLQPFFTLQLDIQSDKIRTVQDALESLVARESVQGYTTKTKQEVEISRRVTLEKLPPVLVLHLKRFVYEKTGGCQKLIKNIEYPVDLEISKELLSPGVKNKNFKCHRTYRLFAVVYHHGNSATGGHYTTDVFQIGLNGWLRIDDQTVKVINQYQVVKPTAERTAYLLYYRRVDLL
compound,measurement,setting,value
O=C(CCl)N1CCC[C@@H]1c1ccon1,log2 ratio of Biotin-Ahx-Ub-VS probe labelling,[1],-0.245
same,log2 ratio of Biotin-Ahx-Ub-VS probe labelling,[2],-0.356
same,log2 ratio of Biotin-Ahx-Ub-VS probe labelling,[3],0.0558
same,log2 ratio of Biotin-Ahx-Ub-VS probe labelling,[4],-0.283
same,log2 ratio of Biotin-Ahx-Ub-VS probe labelling,[5],-1.49 (active)
same,log2 ratio of Biotin-Ahx-Ub-VS probe labelling,[6],0.0429
same,log2 ratio of Biotin-Ahx-Ub-VS probe labelling,[7],-0.401
same,log2 ratio of Biotin-Ahx-Ub-VS probe labelling,[8],-0.0611
same,log2 ratio of Biotin-Ahx-Ub-VS probe labelling,[9],-0.228
same,log2 ratio of Biotin-Ahx-Ub-VS probe labelling,[10],-0.0988

# Source: the supplement of paper PMC11732987, “Enantioselective OTUD7B fragment discovery through chemoproteomics screening and high-throughput optimisation” (Communications Chemistry, 2025)
